Results on seven molecules are retold here after PubChem BioAssay (NCI).

This is part of a sample that, as a whole, favours compounds with a hit. Of some 83,000 tested, about 20% had one in any assay.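 Single-dose data. Exposure time 48 hours. Values below 10 considered active.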 A number with no mark means an inactive call. Calls of active or inactive are those of the source.

Holding throughout (assay): NCI-60 one-dose screen, 48 h (100 = growth as untreated, 0 = no growth, -100 = all killed)
Holding throughout (conditions): 10 µM unless noted

Experiment [1] relates to DU-145 prostate.
The test system of experiment [2] is K-562 leukemia.
In experiment [3] the test system is MALME-3M melanoma.
For experiment [4], the system named is MDA-MB-231 breast.
Experiment [5] has as its system RXF 393 renal.
Experiment [6] deals with SF-268 CNS.
The subject of experiment [7] is SF-295 CNS.
Experiment [8] has as its system SF-539 CNS.
Experiment [9] deals with UACC-257 melanoma.
Experiment [10] has as its system M14 melanoma.
Experiment [11] deals with HCT-15 colon.
Experiment [12] relates to HT29 colon.
For experiment [13], the system named is SNB-75 CNS.
Experiment [14] has as its system SNB-19 CNS.
Experiment [15] deals with U251 CNS.
The test system of experiment [16] is PC-3 prostate.
Experiment [17] concerns SK-MEL-5 melanoma.
The subject of experiment [18] is UACC-62 melanoma.
In experiment [19] the test system is LOX IMVI melanoma.
The test system of experiment [20] is SK-MEL-28 melanoma.

Regarding `NS(=O)(=O)c1ccc(NC(=O)/C(=C\c2ccc(Cl)cc2Cl)NC(=O)c2ccccc2)cc1`, the growth is 109% in [1]; 88.2% in experiment [2]; 93.2% in experiment [3]; 105% in [4]; 96% in [5]; 94.5% in experiment [6]. Besides, the growth in experiment [7] is 104%; in experiment [8] it was 95.7%; in experiment [9], 102%; in experiment [10] it was 102%; in experiment [11], 110%; in experiment [12], 103%. The growth in experiment [13] is 81.4%; in experiment [14], 95.6%; in experiment [15], 97.1%; in [16], 89.4%; in experiment [17], 90.2%; in [18], 74.9%. The growth in experiment [19] is 96.2%; in experiment [20], 110%.
For the molecule `CCc1n(Cc2ccc3ccccc3n2)cc[n+]1Cc1ccc2ccccc2n1`, the growth in [1] was 51.7%; in experiment [2], 24.9%; in experiment [3], -9.45% (active); in experiment [4], 31.1%; in experiment [5], 46.6%; in [6], 29.6%. Further, the growth is 64.7% in experiment [7]; 24.5% in experiment [8]; -16.5% (active) in [9]; 46.6% in [10]; 92.2% in experiment [11]; -4.83% (active) in experiment [12]. Further, the growth in [13] is 29.5%; in experiment [14], 20.9%; in [15], 12.3%; in experiment [16], 19%; in [17], -36.3% (active); in experiment [18], 12.4%. For the same molecule, the growth in experiment [19] is 26.1%; in experiment [20], 15.9%.
Turning to `Cc1ccc(Cl)cc1NC(=O)c1sc2nc3c(cc2c1N)C(=O)CCC3`, the growth in experiment [1] was 77.4%; in experiment [2] it was 33.6%; in experiment [3], 81.1%; in experiment [4], 80%; in experiment [5], 42.1%; in experiment [6] it was 74.9%. Also, the growth in [7] was 4.01% (active); in experiment [8], 47.7%; in [9], 44.9%; in [10], 62.9%; in experiment [11] it was 45.9%; in [12], 28.8%. The growth is 48% in experiment [13]; 68.1% in experiment [14]; 59.1% in experiment [15]; 55.8% in [16]; 27% in experiment [17]; 53.1% in experiment [18]. For the same molecule, the growth in [19] was 68.1%; in [20], 67%.
For `Cc1n[nH]c2ccc(Br)cc2c1=O`, the growth was 104% in experiment [1]; 91.4% in [2]; 97.4% in experiment [3]; 121% in [4]; 103% in [5]; 107% in experiment [6]. Moreover, the growth was 87% in [7]; 98.1% in experiment [8]; 108% in experiment [9]; 103% in experiment [10]; 100% in [11]; 98.3% in [12]. The growth in experiment [13] was 102%; in experiment [14], 109%; in experiment [15], 100%; in experiment [16] it was 90.9%; in experiment [17], 97.4%; in experiment [18] it was 112%. Further, the growth in [19] is 101%; in [20], 113%.
As to `C=C1C(=O)O[C@H]2[C@H]1CC/C(COC(=O)c1cc3cc(Cl)ccc3[nH]1)=C\CC[C@@]1(C)O[C@@H]21`, the growth in experiment [1] was -96.1% (active); in [2], -21.1% (active); in [3], -76.9% (active); in experiment [4], -77.8% (active); in experiment [5], -88.7% (active); in experiment [6], -88.3% (active). Further, the growth is 39.2% in experiment [7]; -90.4% (active) in [8]; -76.3% (active) in experiment [9]; -56.9% (active) in experiment [10]; -61.1% (active) in [11]; -75.9% (active) in experiment [12]. The growth in experiment [13] is -97.3% (active); in [14], 12.6%; in [15] it was -88.8% (active); in [16], -56.3% (active); in [17], -88.6% (active); in experiment [18], -78.7% (active). The growth was -93.2% (active) in [19] and -83.3% (active) in experiment [20].
`C#CCNC(=O)[C@]1(C)CCC[C@@]2(C)[C@H]1CC=C1C=C(C(C)C)CC[C@@H]12`: the growth in experiment [1] is 103%; in [2] it was 121%; in experiment [3] it was 97.5%; in experiment [4], 96.3%; in experiment [5], 120%; in experiment [6], 89.3%. The growth was 91.6% in [7]; 108% in [8]; 110% in experiment [9]; 98.6% in experiment [10]; 94.8% in experiment [11]; 102% in experiment [12]. Further, the growth is 86.5% in [13]; 101% in experiment [14]; 106% in [15]; 95.4% in experiment [16]; 102% in experiment [17]; 92.1% in experiment [18]. For the same molecule, the growth in experiment [19] is 96.8%; in experiment [20], 111%.
On to `COc1ccc(/C=C(/C(=O)n2cnnn2)c2cc(OC)c(OC)c(OC)c2)cc1`, for which the growth in experiment [1] was 25.1%; in experiment [2], 15.3%; in experiment [3], 62.5%; in experiment [4] it was 36.7%; in experiment [5], -4.36% (active); in experiment [6], 49%. Besides, the growth in [7] was -7.45% (active); in [8] it was -7.92% (active); in [9] it was 70.2%; in experiment [10], -2.57% (active); in [11] it was 15.5%; in [12], 8.2% (active). Also, the growth in experiment [13] is 15.4%; in experiment [14], 17.4%; in experiment [15], 17.9%; in experiment [16], 13.1%; in experiment [17], 15.2%; in [18], 20.1%. Also, the results for the growth in [19] and in [20] were 37% and 43.8%, respectively.
